In PubChem BioAssay (NCATS):
Records with an inconclusive call do not appear. Where a call stands in place of a potency, no number is given. Activity calls are given as the source filed them. Unless noted, the call rests on the fitted dose curve; in most records, active means well fitted curve in the direction sought with a large enough effect; inconclusive means small, poorly fitted or top-dose-only effect, or another doubt; inactive means no such curve, though single readings can be large; an effect the other way counts as inactive or inconclusive.

Key:
[1] = qHTS Assay for Identification of Small Molecule Inducers of Hypoxia Response (AID 2120; active means well fitted curve in the direction sought with a large enough effect in the signal ratio, with a control signal flat, not every such curve was filed as active; the % refers to the signal ratio; further: potency means the concentration at half of the fitted maximal effect)
Outline: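 HRE-bla ME-180, 2500 cells/well, 0.5% dialyzed FBS medium; cpd titration, 17 h 37 degrees C; CCF4 2.5 h RT; Ex 405, Em 460/530 ratio -> %Activity, AC50.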

[2] = Counterscreen for APE1 Inhibitors: Fluorescent Dye Displacement Validation Assay (AID 1707)
Outline: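 Endpoint fluorescence read at 480 nm excitation / 540 nm emission; DNA-binding compounds lower signal by displacing 250 nM Thiazole Orange from 50 nM dsDNA containing a tetrahydrofuran abasic site, Tris-HCl pH7.5 buffer with NaCl and MgCl2.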

[3] = target: Endonuclease 4 (Escherichia coli (strain K12)) (UniProt P0A6C1); assay: Counterscreen for APE1 Inhibitors: qHTS Validation Assay for Inhibitors of Endonuclease IV (AID 1708)
Outline: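 The reaction buffer contained 50 mM Tris-HCl pH 7.5, 50 mM NaCl, 2 mM MgCl2, 1 mM DTT and 0.01% Tween-20. Incision of a 50 nM fluorophore/quencher THF substrate by 2 nM enzyme was measured kinetically.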

[4] = qHTS for differential inhibitors of proliferation of Plasmodium falciparum line 7G8 (AID 1815);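 further: parasite growth measured after three days of incubation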; further: potency means the concentration at half of the fitted maximal effect
[5] = qHTS for differential inhibitors of proliferation of Plasmodium falciparum line GB4 (AID 1816); conditions: Potency: Plasmodium falciparum GB4 proliferation inhibition;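 further: parasite growth measured after 72 h incubation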; further: potency means the concentration at half of the fitted maximal effect
[6] = qHTS for differential inhibitors of proliferation of Plasmodium falciparum line 3D7 (AID 1876);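 further: parasite growth measured after three days of culture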
[7] = qHTS for differential inhibitors of proliferation of Plasmodium falciparum line D10 (AID 1877);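 further: parasites grown with compound for 72 h before DNA staining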
[8] = qHTS for differential inhibitors of proliferation of Plasmodium falciparum line Dd2 (AID 1882); conditions: Potency: Plasmodium falciparum Dd2 proliferation inhibition; further: nearly all actives have a fitted effect of over 65% in size; further: potency means the concentration at half of the fitted maximal effect
Outline: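 RBC culture, 0.3% parasitemia / 2.5% Hct final; cpd added by pin tool in DMSO; 72 h, 37 C, 5% CO2; lysis buffer + SYBR Green I, o/n RT dark; FI 485/535; norm. to artemisinin 0.29 uM and DMSO.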

[9] = qHTS for differential inhibitors of proliferation of Plasmodium falciparum line W2 (AID 1883); conditions: Potency: Plasmodium falciparum W2 proliferation inhibition;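 further: parasites grown with compound for 72 h before lysis and staining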; further: potency means the concentration at half of the fitted maximal effect
[10] = qHTS for differential inhibitors of proliferation of Plasmodium falciparum line HB3 (AID 1886); conditions: Potency: Plasmodium falciparum HB3 proliferation inhibition;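 further: parasites grown with compound for 72 h before SYBR Green readout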; further: potency means the concentration at half of the fitted maximal effect
[11] = target: Ferritin light chain (Equus caballus) (UniProt P02791); assay: qHTS Validation Assay for Identification of Novel General Anesthetics (AID 2323)
Outline: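 Normalized fluorescence response, scaled between free 1-AMA and 1-AMA/apoferritin complex, fitted to a four-parameter Hill equation for concentration-effect values. Binding mix: 10 uM horse-spleen apoferritin, 50% saturated 1-AMA in PBS; read 380/535 nm after 10 min.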

[12] = target: ATP-dependent DNA helicase Q1 (Homo sapiens) (UniProt P46063); assay: qHTS Validation Assay for Inhibitors of RecQ-Like Dna Helicase 1 (RECQ1) (AID 2353)
Outline: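 RECQ1T1 50 nM; forked duplex (20 bp + 30-nt ss tails) 200 nM, ATP 2 mM final; pH 8.0, 2 mM MgCl2, 2.5 ug/ml poly(dI-dC); 15 min compound preincubation; discontinuous kinetic read over 2 h at RT.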

[13] = Validation screen for small molecules that induce DNA re-replication in MCF 10A normal breast cells (AID 463097); further: nearly all actives have a fitted effect of over 60% in size
Outline: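 Following 48 hr compound incubation (37 C, 5% CO2), MCF 10A cells receive Hoechst for 40 min at 37 C. Nuclei are then scanned (excitation 405 nm, emission 500-530 nm) for total fluorescence intensity.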

[14] = Cytometric Cell-Based qHTS for Inhibitors of the mTORC1 Signaling Pathway in MEF (Tsc2-/-, p53-/-) Cells (AID 2660);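 further: Tsc2 and p53 null MEFs carrying empty vector with compound for 24 h; percent of cells above a phospho-rpS6 to PI ratio cutoff in each well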
Outline: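 Cells are plated, treated with compound for 24 hrs at 37 degree Celsius, then fixed, blocked and immunostained for phospho-rpS6 Ser235/236. Propidium iodide counterstain follows. Per-well % positive cells is derived from the PI-normalized phospho-S6 signal.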

[15] = High Content Imaging Cell-Based qHTS for Inhibitors of the mTORC1 Signaling Pathway in MEF (Tsc2-/-, p53-/-) Cells (AID 2666); conditions: at 38.3 µM (top of the series);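 further: percent of cells scored positive for phospho-rpS6 Ser235/236 immunostaining by imaging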
Outline: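 Tsc2-/-, p53-/- MEFs (empty-vector stable) grown in DMEM + 10% FBS were exposed to compounds for 24 hrs at 37 degree Celsius, fixed, and stained with Alexa-488 anti-phospho-rpS6 Ser235/236 plus Hoechst. Imaging gave the percentage of positive cells per well.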

[16] = target: Ubiquitin carboxyl-terminal hydrolase 2 (Homo sapiens) (UniProt O75604); assay: qHTS Validation Assay for Inhibitors of Ubiquitin-specific Protease USP2a Using CHOP2 as the Reporter (AID 463106)
Outline: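 Readout was coupled fluorescence (Ex 485/Em 531 nm), read 60 min after adding 25 nM final Ub-CHOP2 and 25 nM reporter substrate. Beforehand, 10 nM final USP2 core had 30 min at RT with compound in pH 8.0 buffer. Curves were fitted after normalization to NEM and flagged for artifacts using time-zero reads.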

[17] = target: DNA polymerase III PolC-type (Bacillus subtilis (strain 168)) (UniProt P13267); assay: qHTS Validation Assay for the Inhibitors of DNA Replication in Gram-Positive Bacteria (AID 485295);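 further: reconstituted holoenzyme with PolC plus beta clamp SSB and primase; PicoGreen fluorescence of double-stranded DNA made on primed circular M13 template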
Outline: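 Inhibition of DNA synthesis by the reconstituted PolC holoenzyme, monitored through PicoGreen staining of dsDNA formed from ssM13Gori, dNTPs and NTPs, with compound preincubation and room-temperature reaction.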

[18] = target: Tumor susceptibility gene 101 protein (Homo sapiens) (UniProt Q99816); assay: qHTS Validation Assay for Iinhibitors of HIV-1 Budding by Blocking the Interaction of PTAP/TSG101 (AID 485342; calls by dose curve)
Outline: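 Compound wells held the Tsg101 binding domain (10 uM) and a FITC-conjugated PTAP peptide (50 nM) in buffer at pH 7.5 containing 0.15 M NaCl and 0.01% Tween 20; polarization was recorded after 20 min, r.t.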

[19] = target: RecQ-like DNA helicase BLM (Homo sapiens) (UniProt P54132); assay: qHTS Validation Assay for Inhibitors of Bloom's syndrome helicase (BLM) (AID 2364)
Outline: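 Forked 20-bp duplex substrate (200 nM, TAMRA/BHQ-2) plus 2 mM ATP added after 15 min compound preincubation with 50 nM enzyme, pH 8.0, poly(dI-dC) 2.5 ug/ml. Strand separation followed by fluorescence (525/598 nm) over 2 h, normalized to enzyme-free and DMSO controls.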

[20] = qHTS Assay for Modulators of Human Peripheral Myelin Protein 22 (PMP22) Expression/Activity (AID 1967; active means well fitted curve in the direction sought with a large enough effect in the signal ratio; the % refers to the signal ratio)
Outline: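 Engineered MSC80 cells, Pmp22-promoter green and EF-alpha red luciferase reporters; 24h compound treatment at 37 °C. Concentration-response fits on green, red and ratio signals, each overlap-corrected, with %Activity normalized to untreated wells.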

Chain of Ferritin light chain (Equus caballus) (P02791 2-175 limits assumed): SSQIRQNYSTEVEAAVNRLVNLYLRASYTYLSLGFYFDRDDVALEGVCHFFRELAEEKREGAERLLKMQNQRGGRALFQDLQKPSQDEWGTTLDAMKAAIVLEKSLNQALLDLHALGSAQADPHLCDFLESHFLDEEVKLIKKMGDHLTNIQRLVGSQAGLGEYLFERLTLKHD
Chain of ATP-dependent DNA helicase Q1 (Homo sapiens) (P46063 whole entry, looked up): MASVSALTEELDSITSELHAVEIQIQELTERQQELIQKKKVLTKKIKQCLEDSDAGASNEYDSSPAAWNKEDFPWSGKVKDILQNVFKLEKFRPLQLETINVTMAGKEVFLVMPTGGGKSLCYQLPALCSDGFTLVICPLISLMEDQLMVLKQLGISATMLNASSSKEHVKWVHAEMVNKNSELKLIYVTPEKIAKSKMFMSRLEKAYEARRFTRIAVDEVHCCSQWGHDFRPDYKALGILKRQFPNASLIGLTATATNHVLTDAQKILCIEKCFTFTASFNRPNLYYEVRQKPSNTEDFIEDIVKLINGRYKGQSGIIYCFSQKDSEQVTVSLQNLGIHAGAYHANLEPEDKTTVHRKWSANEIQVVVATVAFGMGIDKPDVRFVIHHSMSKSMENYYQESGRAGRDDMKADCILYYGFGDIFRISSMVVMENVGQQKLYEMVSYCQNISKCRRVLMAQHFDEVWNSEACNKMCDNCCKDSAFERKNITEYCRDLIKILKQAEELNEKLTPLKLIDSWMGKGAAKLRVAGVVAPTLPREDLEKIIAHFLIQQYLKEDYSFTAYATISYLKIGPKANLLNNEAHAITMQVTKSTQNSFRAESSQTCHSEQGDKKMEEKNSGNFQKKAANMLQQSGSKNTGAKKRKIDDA
Chain of Ubiquitin carboxyl-terminal hydrolase 2 (Homo sapiens) (O75604 whole entry, looked up): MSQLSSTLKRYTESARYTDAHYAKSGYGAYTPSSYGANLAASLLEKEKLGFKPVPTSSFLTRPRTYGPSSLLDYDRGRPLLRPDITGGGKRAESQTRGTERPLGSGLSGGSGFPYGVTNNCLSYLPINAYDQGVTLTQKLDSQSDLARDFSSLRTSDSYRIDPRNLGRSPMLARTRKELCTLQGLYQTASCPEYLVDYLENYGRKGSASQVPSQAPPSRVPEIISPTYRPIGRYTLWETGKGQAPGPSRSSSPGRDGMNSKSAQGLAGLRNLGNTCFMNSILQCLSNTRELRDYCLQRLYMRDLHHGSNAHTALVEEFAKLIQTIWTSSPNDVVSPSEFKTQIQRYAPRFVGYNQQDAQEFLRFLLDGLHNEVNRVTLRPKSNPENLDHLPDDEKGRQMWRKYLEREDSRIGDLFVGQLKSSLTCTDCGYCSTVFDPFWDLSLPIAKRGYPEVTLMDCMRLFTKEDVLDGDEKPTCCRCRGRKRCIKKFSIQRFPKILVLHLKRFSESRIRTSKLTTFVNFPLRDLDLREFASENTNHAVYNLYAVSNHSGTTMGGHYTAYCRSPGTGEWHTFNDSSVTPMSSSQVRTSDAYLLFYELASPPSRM
Chain of DNA polymerase III PolC-type (Bacillus subtilis (strain 168)) (P13267 whole entry, looked up): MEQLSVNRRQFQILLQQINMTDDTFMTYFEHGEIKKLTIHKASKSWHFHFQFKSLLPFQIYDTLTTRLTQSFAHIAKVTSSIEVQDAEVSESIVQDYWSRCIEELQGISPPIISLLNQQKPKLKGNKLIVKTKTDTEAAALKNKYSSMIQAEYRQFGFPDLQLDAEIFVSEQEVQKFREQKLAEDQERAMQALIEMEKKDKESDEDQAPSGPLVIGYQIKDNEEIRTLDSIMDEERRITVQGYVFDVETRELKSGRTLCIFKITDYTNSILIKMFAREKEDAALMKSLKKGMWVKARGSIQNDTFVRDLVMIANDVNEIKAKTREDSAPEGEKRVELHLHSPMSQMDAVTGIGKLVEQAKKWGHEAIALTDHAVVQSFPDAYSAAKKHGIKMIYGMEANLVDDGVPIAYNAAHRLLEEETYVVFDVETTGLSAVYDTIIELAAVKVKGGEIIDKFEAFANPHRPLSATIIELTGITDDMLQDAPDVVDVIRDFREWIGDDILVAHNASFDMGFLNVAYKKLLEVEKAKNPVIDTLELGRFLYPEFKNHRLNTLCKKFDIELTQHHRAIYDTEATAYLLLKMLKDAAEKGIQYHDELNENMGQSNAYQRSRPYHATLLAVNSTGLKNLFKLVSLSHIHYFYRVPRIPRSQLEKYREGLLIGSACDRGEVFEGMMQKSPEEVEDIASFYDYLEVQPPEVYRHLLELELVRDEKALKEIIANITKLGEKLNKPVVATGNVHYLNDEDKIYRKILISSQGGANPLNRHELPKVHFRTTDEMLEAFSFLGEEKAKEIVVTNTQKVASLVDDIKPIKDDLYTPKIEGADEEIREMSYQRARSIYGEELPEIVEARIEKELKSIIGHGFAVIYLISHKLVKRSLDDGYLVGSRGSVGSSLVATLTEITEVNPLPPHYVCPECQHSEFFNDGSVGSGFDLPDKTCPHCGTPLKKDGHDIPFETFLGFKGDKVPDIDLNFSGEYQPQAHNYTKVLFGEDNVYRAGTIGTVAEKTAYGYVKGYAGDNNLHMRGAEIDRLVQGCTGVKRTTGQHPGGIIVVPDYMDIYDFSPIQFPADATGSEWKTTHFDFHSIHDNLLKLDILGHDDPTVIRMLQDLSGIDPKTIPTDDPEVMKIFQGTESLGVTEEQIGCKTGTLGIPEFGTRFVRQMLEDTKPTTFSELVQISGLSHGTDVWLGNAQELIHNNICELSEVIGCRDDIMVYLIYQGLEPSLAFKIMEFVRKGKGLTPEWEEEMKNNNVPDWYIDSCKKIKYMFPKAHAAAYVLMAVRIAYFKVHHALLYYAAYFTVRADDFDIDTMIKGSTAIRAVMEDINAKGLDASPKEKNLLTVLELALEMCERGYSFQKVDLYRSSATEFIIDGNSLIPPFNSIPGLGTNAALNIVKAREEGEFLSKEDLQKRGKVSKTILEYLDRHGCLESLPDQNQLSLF
Chain of RecQ-like DNA helicase BLM (Homo sapiens) (P54132 whole entry, looked up): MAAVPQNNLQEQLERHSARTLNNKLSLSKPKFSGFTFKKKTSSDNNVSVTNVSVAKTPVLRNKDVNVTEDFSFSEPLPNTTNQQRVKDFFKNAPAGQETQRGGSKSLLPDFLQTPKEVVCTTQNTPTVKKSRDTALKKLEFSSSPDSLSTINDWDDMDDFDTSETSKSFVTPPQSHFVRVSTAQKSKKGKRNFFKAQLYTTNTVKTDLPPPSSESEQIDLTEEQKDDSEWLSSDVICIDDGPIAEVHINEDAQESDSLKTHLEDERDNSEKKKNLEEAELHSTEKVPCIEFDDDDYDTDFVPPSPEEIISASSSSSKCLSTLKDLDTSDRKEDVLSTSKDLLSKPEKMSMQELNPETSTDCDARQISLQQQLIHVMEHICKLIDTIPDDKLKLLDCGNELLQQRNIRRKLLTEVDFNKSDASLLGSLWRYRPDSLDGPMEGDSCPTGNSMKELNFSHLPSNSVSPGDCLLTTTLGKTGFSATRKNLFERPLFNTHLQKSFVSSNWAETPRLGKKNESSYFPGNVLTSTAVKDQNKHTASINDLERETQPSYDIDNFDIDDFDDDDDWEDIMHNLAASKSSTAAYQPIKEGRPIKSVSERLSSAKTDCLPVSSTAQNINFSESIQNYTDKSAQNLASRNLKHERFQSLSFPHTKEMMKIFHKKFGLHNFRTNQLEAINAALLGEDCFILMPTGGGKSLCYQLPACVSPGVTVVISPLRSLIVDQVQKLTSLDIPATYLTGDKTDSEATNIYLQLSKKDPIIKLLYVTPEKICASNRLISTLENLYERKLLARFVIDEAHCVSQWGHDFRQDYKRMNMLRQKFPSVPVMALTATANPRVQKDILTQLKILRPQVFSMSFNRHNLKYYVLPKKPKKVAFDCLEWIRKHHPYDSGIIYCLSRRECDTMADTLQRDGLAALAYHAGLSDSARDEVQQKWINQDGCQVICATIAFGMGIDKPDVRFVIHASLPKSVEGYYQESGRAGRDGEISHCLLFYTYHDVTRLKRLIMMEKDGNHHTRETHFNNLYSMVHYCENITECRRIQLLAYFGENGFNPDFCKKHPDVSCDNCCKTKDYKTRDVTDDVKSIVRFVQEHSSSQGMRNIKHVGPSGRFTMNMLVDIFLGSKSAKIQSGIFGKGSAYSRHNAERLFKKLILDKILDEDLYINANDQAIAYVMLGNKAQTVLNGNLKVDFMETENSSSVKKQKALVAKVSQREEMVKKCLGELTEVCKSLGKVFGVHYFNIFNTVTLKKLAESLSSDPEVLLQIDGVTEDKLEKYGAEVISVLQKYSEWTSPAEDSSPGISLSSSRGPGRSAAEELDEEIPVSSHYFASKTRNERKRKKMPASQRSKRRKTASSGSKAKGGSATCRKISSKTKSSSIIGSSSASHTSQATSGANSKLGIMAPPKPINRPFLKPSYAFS
Chain of Tumor susceptibility gene 101 protein (Homo sapiens) (Q99816 whole entry, looked up, the tested form may be a part): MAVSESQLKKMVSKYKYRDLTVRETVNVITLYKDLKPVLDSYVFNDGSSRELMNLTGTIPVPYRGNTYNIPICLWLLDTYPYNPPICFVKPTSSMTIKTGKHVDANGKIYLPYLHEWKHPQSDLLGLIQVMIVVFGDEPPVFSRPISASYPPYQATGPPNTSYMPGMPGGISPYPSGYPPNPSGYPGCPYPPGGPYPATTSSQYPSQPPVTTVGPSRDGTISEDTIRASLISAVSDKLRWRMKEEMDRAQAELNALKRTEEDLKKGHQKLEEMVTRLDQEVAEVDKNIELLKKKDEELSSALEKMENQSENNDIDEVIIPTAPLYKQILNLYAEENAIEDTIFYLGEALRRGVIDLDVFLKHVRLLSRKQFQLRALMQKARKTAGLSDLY

With `OCc1ccccc1` the Potency [1] was “inactive”.
For `O=c1[nH]c(=O)n([C@H]2C[C@H](O)[C@@H](CO)O2)cc1/C=C/Br`, the outcome [2] was “inactive”, the outcome [3] was “inactive” and the Potency [4] was “inactive”. For the same molecule, the Potency [5] was “inactive”, the outcome [6] was “inactive” and the outcome [7] was “inactive”. The Potency [8] was “inactive”, the Potency [9] was “inactive” and the Potency [10] was “inactive”. The outcome [11] was “inactive”, the outcome [12] was “inactive” and the outcome [13] was “inactive”.
With `CC[C@H]1OC(=O)[C@H](C)[C@@H](O[C@H]2C[C@@](C)(OC)[C@@H](O)[C@H](C)O2)[C@H](C)[C@@H](O[C@@H]2O[C@H](C)C[C@H](N(C)C)[C@H]2O)[C@](C)(O)C[C@@H](C)CN(C)[C@H](C)[C@@H](O)[C@]1(C)O` the Potency [1] was “inactive”.
With `NCCN` the Potency [1] was “inactive”.
In the case of `CCCCC`, the Potency [1] is reported as “inactive”.
For `CCCCO`, the Potency [1] was “inactive”.
With `Cc1cc(C)c(NC(=O)C[C@H](CC(=O)O)c2cccc3ccccc23)c(C(=O)N2CCC3(CCCC3)CC2)c1` the outcome [2] was “inactive”, the outcome [3] was “inactive” and the Potency [4] was 12.6 µM (active). The Potency [5] was 11.2 µM (active), the Potency [9] was 11.2 µM (active) and the Potency [10] was 14.1 µM (active). The outcome [11] was “inactive”, the outcome [12] was “inactive” and the outcome [13] was “inactive”.
For `Cc1ncc[nH]1`, the Potency [1] was “inactive”.
For `Oc1ccc(/C=C/c2cc(O)cc(O)c2)cc1`, the outcome [2] was “inactive”, the outcome [3] was “inactive” and the Potency [4] was “inactive”. For the same molecule, the outcome [7] was “inactive”, the Potency [8] was “inactive” and the Potency [10] was “inactive”. The outcome [11] was “inactive”, the outcome [12] was “inactive” and the outcome [14] was “inactive”. The outcome [15] was “inactive”, the outcome [13] was “inactive” and the outcome [16] was “inactive”. For the same molecule, the outcome [17] was “inactive” and the outcome [18] was “inactive”.
For `CO`, the Potency [1] was “inactive”.
For `CC(C)O`, the Potency [1] was “inactive”.
In the case of `[O-][N+](=Nc1ccccc1)c1ccccc1`, the Potency [1] is reported as “inactive”.
With `CC(C)(C)CC(C)(C)c1ccc(OCCO)cc1` the Potency [1] was “inactive”.
For `NC(N)=O`, the Potency [1] was “inactive”.
In the case of `O.O.O.O.O.O.O.O=S(=O)([O-])[O-].[Co+2]`, the Potency [1] is reported as 31.6 µM (active).
In the case of `CC1=CCC2CC1C2(C)C` (configuration not stated), the Potency [1] is reported as “inactive”.
In the case of `C[C@@](Cc1ccc(O)c(O)c1)(NN)C(=O)O`, the outcome [2] is reported as “inactive”, the outcome [3] is reported as “inactive” and the outcome [7] is reported as “inactive”. The Potency [8] was 10 µM (active), the outcome [11] was “inactive” and the outcome [12] was “inactive”. For the same molecule, the outcome [19] was “inactive” and the outcome [13] was “inactive”.
In the case of `c1ccc2ccccc2c1`, the Potency [1] is reported as “inactive”.
With `O=c1n(CC2CO2)c(=O)n(CC2CO2)c(=O)n1CC1CO1` (configuration not stated) the Potency [1] was “inactive”.
In the case of `O=P(O)(O)O`, the Potency [1] is reported as “inactive”.
With `CC1=CC(=O)NS(=O)(=O)O1` the Potency [1] was “inactive”.
For `Oc1cccc(O)c1O`, the Potency [1] was “inactive”.
In the case of `Cc1ccc(S(=O)(=O)O)cc1C`, the Potency [1] is reported as “inactive”.
In the case of `CCOC(C)OCC`, the Potency [1] is reported as “inactive”.
In the case of `Nc1ncnc2c1ncn2[C@H]1CC[C@@H](CO)O1`, the Potency [1] is reported as “inactive”.
For `OC[C@H]1O[C@@H]2O[C@H]3[C@H](O)[C@@H](O)[C@@H](O[C@H]4[C@H](O)[C@@H](O)[C@@H](O[C@H]5[C@H](O)[C@@H](O)[C@@H](O[C@H]6[C@H](O)[C@@H](O)[C@@H](O[C@H]7[C@H](O)[C@@H](O)[C@@H](O[C@H]1[C@H](O)[C@H]2O)O[C@@H]7CO)O[C@@H]6CO)O[C@@H]5CO)O[C@@H]4CO)O[C@@H]3CO`, the Potency [1] was “inactive”.
For `OCl`, the Potency [1] was “inactive”.
With `CC/C=C\C/C=C\C/C=C\CCCCCCCC(=O)O` the Potency [1] was “inactive”.
With `OB(O)O` the Potency [1] was “inactive”.
For `C[C@H](CCC(=O)O)[C@H]1CC[C@H]2[C@@H]3[C@H](O)C[C@@H]4C[C@H](O)CC[C@]4(C)[C@H]3C[C@H](O)[C@]12C`, the Potency [1] was “inactive”.
With `CO/N=C(/C(=O)N[C@@H]1C(=O)N2C(C(=O)O)=C(COC(N)=O)CS[C@H]12)c1ccco1` the Potency [1] was “inactive”.
In the case of `ClC(Cl)Cl`, the Potency [1] is reported as “inactive”.
In the case of `OCC(O)CO`, the Potency [1] is reported as “inactive”.
In the case of `Nc1nccs1`, the Potency [1] is reported as “inactive”.
With `C/C=C/C=C/C(=O)O` the Potency [1] was “inactive”.
With `O=C(NCCNCC(O)COc1ccc(O)cc1)N1CCOCC1` (configuration not stated) the outcome [2] was “inactive”, the outcome [3] was “inactive” and the Potency [4] was “inactive”. The Potency [5] was “inactive”, the outcome [6] was “inactive” and the outcome [7] was “inactive”. For the same molecule, the Potency [8] was “inactive”, the Potency [9] was “inactive” and the Potency [10] was “inactive”. For the same molecule, the outcome [20] was “inactive”, the outcome [11] was “inactive” and the outcome [12] was “inactive”. The outcome [13] was “inactive”.
